{
  "source": "PubChem BioAssay AID504332",
  "about": "(National Center for Advancing Translational Sciences (NCATS), 2011)",
  "note": "The campaign covered roughly 350,000 compounds. About 31,000 (8.9%) were called active. Roughly 15% stayed inconclusive and do not appear here. This is one part of a sample in which actives are shown more often than they occur. Calls follow the shape of the dose curve; as a rule, active = well fitted inhibition curve with a large enough effect; inconclusive = small, poorly fitted or top-dose-only effect; inactive = no such curve, though single readings can be large or run the other way. % is scaled to controls: 0 for no effect and ±100 for the full control effect; potency is read from the fitted curve at half-maximal effect.",
  "data": [
    {"molecular_target": "Histone-lysine N-methyltransferase EHMT2 (Homo sapiens) (UniProt Q96KQ7)", "sequence (Q96KQ7 913-1193 limits assumed)": "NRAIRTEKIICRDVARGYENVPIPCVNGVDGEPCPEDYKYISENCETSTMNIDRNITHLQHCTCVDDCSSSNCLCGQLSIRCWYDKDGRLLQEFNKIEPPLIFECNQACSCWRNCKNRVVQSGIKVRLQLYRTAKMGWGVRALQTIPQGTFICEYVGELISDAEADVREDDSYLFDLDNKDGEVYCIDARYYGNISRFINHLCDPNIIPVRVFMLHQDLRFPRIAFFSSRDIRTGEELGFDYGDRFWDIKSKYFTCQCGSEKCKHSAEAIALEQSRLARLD", "experiment": "qHTS Assay for Inhibitors of Histone Lysine Methyltransferase G9a; also: nearly all actives have a fitted effect of over 75% in size", "settings": "G9a H3K9 monomethylation, AlphaScreen, 2 h; series mostly up to 59 µM; activity, negative = inhibition: at the top concentration", "procedure,_shortened": "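Chemiluminescent proximity detection of H3K9 monomethylation, read after 10 min bead incubation in the dark. Reaction: 20 nM G9a, 500 nM biotin-H3K9 peptide, 20 uM SAM cofactor, 2 h, room temperature, following 15 min enzyme-compound preincubation.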", "values": [
      {"smiles": "CCOC(=O)C1=C(C)NC2=C(C(=O)CC(C)(C)C2)C1c1ccsc1", "note": "(centres undefined)", "activity, negative = inhibition": "1.73% [at 12.7 µM] (inactive)"},
      {"smiles": "Cc1cccc(C)c1NC(=O)CNC(=O)c1ccc2c(c1)OCCO2", "activity, negative = inhibition": "-11.7% (inactive)"},
      {"smiles": "CC(=O)N1CCN(C(=O)c2cc(-c3ccc(Cl)s3)nc3ccccc23)CC1", "activity, negative = inhibition": "1.51% [at 102 µM] (inactive)"},
      {"smiles": "Cc1ccc(O)c(/C=N/NC(=O)COc2ccc3c(C)cc(=O)oc3c2)c1", "activity, negative = inhibition": "14% [at 102 µM] (inactive)"},
      {"smiles": "CC(C)c1ccc(NC(=S)NNc2ccc(Cl)c(C(=O)O)c2)cc1", "Potency": "10 µM (active)"},
      {"smiles": "NS(=O)(=O)c1ccc(NC(=S)NC(=O)c2cccc(Br)c2)cc1", "activity, negative = inhibition": "-4.74% [at 102 µM] (inactive)"},
      {"smiles": "CCc1nc(N2CCN(c3nc(C)cc(C)n3)CC2)c2oc3ccccc3c2n1", "activity, negative = inhibition": "2.59% [at 2.33 µM] (inactive)"},
      {"smiles": "O=C(Nc1ccc2nc(SCCOc3ccccc3)sc2c1)c1ccco1", "activity, negative = inhibition": "32.6% (inactive)"},
      {"smiles": "Cc1ccc(OCC(=O)Nc2ccc(OCc3cc(=O)n4c(C)csc4n3)cc2)cc1C", "activity, negative = inhibition": "29% (inactive)"},
      {"smiles": "COc1cccc2[nH]c(C(=O)NCCc3ccccc3)cc12", "activity, negative = inhibition": "21.5% [at 102 µM] (inactive)"},
      {"smiles": "COc1ccc(-n2c(C)csc2=S)cc1", "activity, negative = inhibition": "1.12% (inactive)"},
      {"smiles": "O=C(CN1CCN(c2ccc(O)cc2)CC1)Nc1ccc(-c2ccccc2)cc1", "Potency": "11.2 µM (active)"},
      {"smiles": "Cn1c(=O)n(Cc2c(F)cccc2Cl)c(=O)c2c1nc1n2CCN1c1ccc(F)cc1", "activity, negative = inhibition": "4.45% (inactive)"},
      {"smiles": "O=C(CSc1nc(-c2ccco2)cc(C(F)(F)F)n1)NCc1cccs1", "activity, negative = inhibition": "-1.69% (inactive)"},
      {"smiles": "COc1ccc(Cl)cc1NC(=O)c1oc(C)nc1C", "activity, negative = inhibition": "10.9% [at 12.7 µM] (inactive)"},
      {"smiles": "Cc1cc(-c2n[nH]c(=S)n2/N=C/C(Br)=C/c2ccccc2)n[nH]1", "Potency": "6.31 µM (active)"},
      {"smiles": "Cc1ccc(-c2n[nH]c(=S)n2/N=C/c2cc3c(cc2[N+](=O)[O-])OCO3)cc1", "Potency": "1.26 µM (active)"},
      {"smiles": "Cn1c(SCC(=O)c2cccs2)nnc1-c1ccco1", "Potency": "50.1 µM (active)"},
      {"smiles": "CCOc1ccccc1NC(=O)Cn1ncc2ccc([N+](=O)[O-])cc21", "activity, negative = inhibition": "-50.6% [at 102 µM] (inactive)"},
      {"smiles": "CNC(=S)N1CCN(c2ccccn2)CC1", "activity, negative = inhibition": "20.4% (inactive)"},
      {"smiles": "Cc1cc(NC(=O)c2cccc(Cl)c2)ccc1-c1cc2ccccc2oc1=O", "activity, negative = inhibition": "-4.3% (inactive)"},
      {"smiles": "O=C(CSc1n[nH]c(-c2cccnc2)n1)Nc1ccc(Cl)cc1", "activity, negative = inhibition": "27.2% [at 102 µM] (inactive)"},
      {"smiles": "C/C(=N\\NC(=O)NC1CCCCC1)c1ccc(OC(F)F)cc1OC(F)F", "activity, negative = inhibition": "7.82% [at 102 µM] (inactive)"},
      {"smiles": "CC1CCN(C(=O)COC(=O)c2cc(=O)[nH]c3ccccc23)CC1", "activity, negative = inhibition": "-8.14% [at 12.7 µM] (inactive)"},
      {"smiles": "COc1ccc(C(=O)NNC(=S)NC(=O)c2ccccc2)cc1", "Potency": "22.4 µM (active)"},
      {"smiles": "Cc1ccc(C)c(OCCC(=O)Nc2cccc(S(=O)(=O)N3CCCC3)c2)c1", "activity, negative = inhibition": "6.86% [at 0.501 µM] (inactive)"},
      {"smiles": "O=C(Cc1ccc(Cl)cc1)NCC(c1cccs1)S(=O)(=O)c1ccc(Cl)cc1", "note": "(centres undefined)", "activity, negative = inhibition": "27.5% (inactive)"},
      {"smiles": "CCCCN(C(=O)c1nn(C)c(=O)c2ccccc12)c1c(N)n(CCC)c(=O)[nH]c1=O", "activity, negative = inhibition": "-30.6% [at 12.7 µM] (inactive)"},
      {"smiles": "COc1ccc(OC)c(CCNC(=O)c2nn(C)c3c2CS(=O)(=O)c2ccccc2-3)c1", "activity, negative = inhibition": "-15.2% [at 102 µM] (inactive)"},
      {"smiles": "CCC(Sc1nnc(-c2ccc(OC)cc2)c(-c2ccc(OC)cc2)n1)C(=O)NC1CCCCC1", "note": "(centres undefined)", "activity, negative = inhibition": "6.11% (inactive)"},
      {"smiles": "CCN(CC)CCn1c2c(c(SCC(=O)Nc3nc4ccccc4s3)nc1=O)CCCC2", "activity, negative = inhibition": "5.88% [at 0.501 µM] (inactive)"},
      {"smiles": "Brc1ccc(CN2CC[C@H]3C=CCc4cccc(c43)C2)cc1", "activity, negative = inhibition": "12.2% [at 2.33 µM] (inactive)"},
      {"smiles": "CCc1nnc(NS(=O)(=O)c2ccc(NS(=O)(=O)c3ccccc3)cc2)s1", "activity, negative = inhibition": "2.62% [at 12.7 µM] (inactive)"},
      {"smiles": "Cc1ccc(C)c(NC(=O)Cn2ccn(-c3ccc(F)cc3)c(=O)c2=O)c1", "activity, negative = inhibition": "-3.23% (inactive)"},
      {"smiles": "CCCOc1ccc(C(=O)Nc2ccc3oc(-c4cccc(Cl)c4Cl)nc3c2)cc1", "activity, negative = inhibition": "-29.8% (inactive)"},
      {"smiles": "COc1ccc(-c2nc3ccccc3n2CCC(C)C)cc1OC", "activity, negative = inhibition": "-2.19% [at 102 µM] (inactive)"},
      {"smiles": "O=C(Nc1ccc(-c2csc(Nc3cccc(C(F)(F)F)c3)n2)cc1)c1cccc(C(F)(F)F)c1", "activity, negative = inhibition": "-6.74% [at 12.7 µM] (inactive)"},
      {"smiles": "Cc1cccc(OCC(=O)Nc2ccc(NC(=O)c3ccco3)c(C)c2)c1", "activity, negative = inhibition": "0.639% [at 12.7 µM] (inactive)"},
      {"smiles": "O=[N+]([O-])c1ccc(O)c(/C=N/Nc2ccccc2[N+](=O)[O-])c1", "Potency": "20 µM (active)"},
      {"smiles": "COc1ccc(C(=O)NC(=S)Nc2ccc(N3CCCC3)cc2)cc1OC", "Potency": "3.98 µM (active)"},
      {"smiles": "COc1ccc(Cc2nc3ccc(C(=O)NCc4ccc(OC)cc4OC)cc3o2)cc1", "activity, negative = inhibition": "3.04% (inactive)"},
      {"smiles": "CCOc1ccc(-c2n[nH]c3c2C(c2ccccc2OC)N(c2ccc(Br)cc2)C3=O)cc1", "note": "(centres undefined)", "activity, negative = inhibition": "3.64% (inactive)"},
      {"smiles": "O=C(CN1C(=O)COc2ccc(Cl)cc21)Nc1ccc(N2CCOCC2)cc1", "activity, negative = inhibition": "-10.1% [at 102 µM] (inactive)"},
      {"smiles": "CCOc1ccccc1NC(=O)C1CCCN(S(=O)(=O)c2cn(C)cn2)C1", "note": "(centres undefined)", "activity, negative = inhibition": "11.6% (inactive)"},
      {"smiles": "Cc1ccccc1CCNC(=O)C1CCN(c2nc3ccccc3nc2C(F)(F)F)CC1", "activity, negative = inhibition": "6.11% (inactive)"},
      {"smiles": "Cc1ccc(C)c(S(=O)(=O)n2nc(C)c(S(=O)(=O)N3CCC(C)CC3)c2C)c1", "activity, negative = inhibition": "4% (inactive)"},
      {"smiles": "Cc1nnc(NC(=O)c2ccc3nccnc3c2)s1", "Potency": "50.1 µM (active)"},
      {"smiles": "Cc1cc(C)c2nc(SCC(=O)N(C)C3CCS(=O)(=O)C3)cc(C)c2c1", "note": "(centres undefined)", "Potency": "44.7 µM (active)"},
      {"smiles": "COc1ccc(S(=O)(=O)N2CCCC2CNC(=O)C(=O)NC2CC2)cc1", "note": "(centres undefined)", "activity, negative = inhibition": "4.18% [at 0.501 µM] (inactive)"},
      {"smiles": "O=C(OCC(=O)N1CCCCCC1)c1cnc(Cl)c(Cl)c1", "activity, negative = inhibition": "-2.7% (inactive)"},
      {"smiles": "O=C(Cn1nnc(-c2ccc(CN3CCOCC3)cc2)n1)NC1CCCCC1", "activity, negative = inhibition": "10.1% [at 12.7 µM] (inactive)"},
      {"smiles": "O=C(CN1CCOCC1)Nc1ccccc1", "activity, negative = inhibition": "41.4% [at 12.7 µM] (inactive)"},
      {"smiles": "COc1ccc(NC(=O)CSc2nc(SC)ns2)c(OC)c1", "activity, negative = inhibition": "-2.51% [at 102 µM] (inactive)"},
      {"smiles": "CCC1CCC2(CC1)NC(=O)N(CC(=O)Nc1ccc(OC)cc1)C2=O", "note": "(centres undefined)", "activity, negative = inhibition": "7.81% [at 0.501 µM] (inactive)"},
      {"smiles": "Cc1cc(C)cc(OCC(=O)Nc2nc(-c3ccc(F)cc3)ns2)c1", "activity, negative = inhibition": "-6.17% (inactive)"},
      {"smiles": "CCCCC(CC)CNC(=O)C1CCN(S(=O)(=O)c2cccc3nsnc23)CC1", "note": "(centres undefined)", "activity, negative = inhibition": "3.29% (inactive)"},
      {"smiles": "COc1ccccc1NC(=O)C1=C(C)NC(=O)NC1c1ccc(C)s1", "note": "(centres undefined)", "activity, negative = inhibition": "-35.5% [at 102 µM] (inactive)"},
      {"smiles": "COc1ccc(C(=O)OC(C)C(=O)NC2CCCC2)cc1S(=O)(=O)N1CCOCC1", "note": "(centres undefined)", "activity, negative = inhibition": "22.8% [at 12.7 µM] (inactive)"},
      {"smiles": "Cc1ccc(NC(=O)COC(=O)CCc2nc3ccccc3n2-c2ccccc2)c(C)c1", "activity, negative = inhibition": "19.1% (inactive)"},
      {"smiles": "COc1ccc(-c2ocnc2C(=O)Nc2ccc3c(c2)CCC3)cc1", "activity, negative = inhibition": "-7.46% (inactive)"},
      {"smiles": "O=C(O)c1cccc(S(=O)(=O)N2CC=C(c3ccccc3)CC2)c1", "activity, negative = inhibition": "23% [at 12.7 µM] (inactive)"},
      {"smiles": "O=C(O)CCC(=O)N(Cc1cccs1)Cc1cccs1", "Potency": "50.1 µM (active)"},
      {"smiles": "Cc1cccc(NC(=O)c2nc(S(=O)(=O)Cc3ccccc3)ncc2Cl)c1", "Potency": "39.8 µM (active)"},
      {"smiles": "O=C(Nc1ccccc1F)C(c1ccccc1)N1Cc2ccccc2C1=O", "note": "(centres undefined)", "activity, negative = inhibition": "-1.89% (inactive)"}
    ]}
  ]
}
